Holding throughout (experiment): DAPPL (digital affinity profiling via proximity ligation, sequencing); 10 mM Tris-HCl pH 7.5, 50 mM NaCl, 1 mM DTT, 4% glycerol, room temperature, 30 min; GST-TFs on glutathione beads, 16-mer random dsDNA library, 0.1% formaldehyde crosslink after washing; high values mean tight binding
One test deals with T1, FEV (Homo sapiens, UniProt Q99581 1-238).
T1 sequence: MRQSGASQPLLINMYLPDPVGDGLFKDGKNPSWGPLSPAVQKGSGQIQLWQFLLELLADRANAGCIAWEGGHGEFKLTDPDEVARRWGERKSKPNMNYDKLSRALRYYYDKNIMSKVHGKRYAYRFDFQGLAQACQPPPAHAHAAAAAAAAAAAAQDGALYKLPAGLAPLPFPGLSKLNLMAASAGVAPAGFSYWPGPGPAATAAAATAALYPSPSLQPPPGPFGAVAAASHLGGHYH
The conditions noted are these: protein: recombinant; tags: N-terminal GST; dsDNA, one strand shown. The method in brief: (§1)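 In yeast, human transcription factors were expressed with a GST fusion, then pulled down on glutathione beads and given DNA barcodes. Pooled with a tag-only sample, they were exposed to 200 nmole of a 16-mer random double-stranded DNA library (Tris/NaCl/DTT/glycerol buffer, room temperature, 30 min), washed, crosslinked with 0.1% formaldehyde, proximity-ligated using BsaI/T4 ligase for 1 h at 37 °C, PCR-amplified and read on an Illumina NextSeq500. Each hexamer's frequency of reads for a factor, divided by the matching frequency for the tag-only sample, gives the binding signal.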

The target of the next test is ETV5 (Homo sapiens, UniProt P41161 1-510). The note with it: protein: recombinant; tags: N-terminal GST; dsDNA, one strand shown. The procedure, abridged:
as §1

A further test addresses HSF1 (Homo sapiens, UniProt Q00613 1-529). The note with it: protein: recombinant; tags: N-terminal GST; chain copies: 3; dsDNA, one strand shown. The method in brief: as §1
The next test concerns the target T2, SPIC (Homo sapiens, UniProt Q8N5J4 1-248).
T2 sequence: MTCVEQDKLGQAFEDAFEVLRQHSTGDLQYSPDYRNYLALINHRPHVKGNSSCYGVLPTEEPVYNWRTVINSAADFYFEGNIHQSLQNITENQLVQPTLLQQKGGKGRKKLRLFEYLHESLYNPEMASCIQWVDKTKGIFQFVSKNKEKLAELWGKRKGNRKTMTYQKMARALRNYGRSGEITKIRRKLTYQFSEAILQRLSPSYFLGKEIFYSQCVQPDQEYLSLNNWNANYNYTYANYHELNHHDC
The conditions noted are these: protein: recombinant; tags: N-terminal GST; dsDNA, one strand shown. The method in brief: as §1

For another test, the target named is ELF4 (Homo sapiens, UniProt Q99607 1-663). The conditions noted are these: protein: recombinant; tags: N-terminal GST; dsDNA, one strand shown. The procedure, abridged:
as §1

For the next test, the target named is T3, ELK4 (Homo sapiens, UniProt P28324-2 1-405).
T3 sequence: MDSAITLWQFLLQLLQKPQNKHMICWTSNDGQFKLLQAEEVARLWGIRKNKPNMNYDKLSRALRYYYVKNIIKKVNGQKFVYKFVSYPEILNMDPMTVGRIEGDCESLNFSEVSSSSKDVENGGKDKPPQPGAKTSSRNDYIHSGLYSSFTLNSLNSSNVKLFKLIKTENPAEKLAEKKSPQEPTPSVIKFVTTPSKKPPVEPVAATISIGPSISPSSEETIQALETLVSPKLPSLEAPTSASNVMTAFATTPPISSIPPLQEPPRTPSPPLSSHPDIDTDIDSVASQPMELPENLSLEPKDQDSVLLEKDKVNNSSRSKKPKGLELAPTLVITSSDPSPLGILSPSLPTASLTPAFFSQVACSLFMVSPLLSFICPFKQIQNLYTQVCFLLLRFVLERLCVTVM
The note with it: protein: recombinant; tags: N-terminal GST; dsDNA, one strand shown. The procedure, abridged:
as §1

A further test has as its target T4, ETV2 (Homo sapiens, UniProt O00321 1-342).
T4 sequence: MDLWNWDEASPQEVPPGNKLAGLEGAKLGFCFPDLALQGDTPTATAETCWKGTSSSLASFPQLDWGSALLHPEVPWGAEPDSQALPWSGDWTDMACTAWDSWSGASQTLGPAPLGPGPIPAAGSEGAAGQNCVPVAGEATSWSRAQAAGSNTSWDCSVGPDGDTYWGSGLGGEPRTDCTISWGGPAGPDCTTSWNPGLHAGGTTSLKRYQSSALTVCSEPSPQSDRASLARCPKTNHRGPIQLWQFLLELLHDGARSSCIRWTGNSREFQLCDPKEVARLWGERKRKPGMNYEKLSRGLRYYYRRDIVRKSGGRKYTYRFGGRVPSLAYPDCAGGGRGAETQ
The note with it: protein: recombinant; tags: N-terminal GST; dsDNA, one strand shown. The procedure, abridged: as §1

For a further test, the target named is T5, ELF3 (Homo sapiens, UniProt P78545 1-371).
T5 sequence: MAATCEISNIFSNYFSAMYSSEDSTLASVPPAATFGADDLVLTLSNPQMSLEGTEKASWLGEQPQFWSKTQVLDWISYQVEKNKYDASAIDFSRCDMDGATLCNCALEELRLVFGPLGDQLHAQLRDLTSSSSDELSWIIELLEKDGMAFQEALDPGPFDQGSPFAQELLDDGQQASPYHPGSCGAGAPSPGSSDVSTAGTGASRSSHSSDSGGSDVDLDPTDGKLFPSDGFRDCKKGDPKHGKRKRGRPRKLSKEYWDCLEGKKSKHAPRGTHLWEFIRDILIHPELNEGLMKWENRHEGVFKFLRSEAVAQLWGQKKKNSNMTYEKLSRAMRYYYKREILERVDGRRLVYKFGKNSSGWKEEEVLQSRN
The conditions noted are these: protein: recombinant; tags: N-terminal GST; dsDNA, one strand shown. The method in brief: as §1

The target of another test is CRX (Homo sapiens, UniProt O43186 1-299). The conditions noted are these: protein: recombinant; tags: N-terminal GST; dsDNA, one strand shown. The method in brief:
as §1

For a further test, the target named is ETV1 (Homo sapiens, UniProt P50549 1-477). The conditions noted are these: protein: recombinant; tags: N-terminal GST; dsDNA, one strand shown. The procedure, abridged:
as §1

The next test concerns the target T6, ERF (Homo sapiens, UniProt P50548 1-548).
T6 sequence: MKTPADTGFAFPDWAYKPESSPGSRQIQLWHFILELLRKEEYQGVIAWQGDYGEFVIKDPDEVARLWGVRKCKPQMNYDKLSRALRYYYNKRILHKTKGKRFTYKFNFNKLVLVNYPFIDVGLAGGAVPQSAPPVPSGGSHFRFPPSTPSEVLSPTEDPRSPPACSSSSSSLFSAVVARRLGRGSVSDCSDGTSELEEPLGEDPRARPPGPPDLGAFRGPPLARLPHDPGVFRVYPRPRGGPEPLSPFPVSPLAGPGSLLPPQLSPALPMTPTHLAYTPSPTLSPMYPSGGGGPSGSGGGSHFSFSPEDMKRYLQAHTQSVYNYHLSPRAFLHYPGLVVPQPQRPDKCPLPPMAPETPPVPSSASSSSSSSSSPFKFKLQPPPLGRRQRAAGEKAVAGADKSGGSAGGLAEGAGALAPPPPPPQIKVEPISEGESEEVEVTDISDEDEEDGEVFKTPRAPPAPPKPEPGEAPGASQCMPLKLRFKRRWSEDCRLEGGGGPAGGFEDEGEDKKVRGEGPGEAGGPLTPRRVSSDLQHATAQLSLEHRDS
The note with it: protein: recombinant; tags: N-terminal GST; dsDNA, one strand shown. The method in brief:
as §1

Another test has as its target T7, ETV3L (Homo sapiens, UniProt Q6ZN32 1-361).
T7 sequence: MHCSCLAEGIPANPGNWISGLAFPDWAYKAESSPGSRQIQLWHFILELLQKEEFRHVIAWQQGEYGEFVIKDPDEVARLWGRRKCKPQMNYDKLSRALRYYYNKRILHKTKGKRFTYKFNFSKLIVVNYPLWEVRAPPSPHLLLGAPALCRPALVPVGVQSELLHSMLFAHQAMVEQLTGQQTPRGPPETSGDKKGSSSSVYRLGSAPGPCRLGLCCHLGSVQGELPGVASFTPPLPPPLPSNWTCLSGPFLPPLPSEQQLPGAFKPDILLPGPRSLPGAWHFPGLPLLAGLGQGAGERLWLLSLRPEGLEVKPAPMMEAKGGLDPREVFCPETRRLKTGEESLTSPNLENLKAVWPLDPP
The conditions noted are these: protein: recombinant; tags: N-terminal GST; dsDNA, one strand shown. The method in brief:
as §1

Another test has as its target T8, ETS2 (Homo sapiens, UniProt P15036 1-469).
T8 sequence: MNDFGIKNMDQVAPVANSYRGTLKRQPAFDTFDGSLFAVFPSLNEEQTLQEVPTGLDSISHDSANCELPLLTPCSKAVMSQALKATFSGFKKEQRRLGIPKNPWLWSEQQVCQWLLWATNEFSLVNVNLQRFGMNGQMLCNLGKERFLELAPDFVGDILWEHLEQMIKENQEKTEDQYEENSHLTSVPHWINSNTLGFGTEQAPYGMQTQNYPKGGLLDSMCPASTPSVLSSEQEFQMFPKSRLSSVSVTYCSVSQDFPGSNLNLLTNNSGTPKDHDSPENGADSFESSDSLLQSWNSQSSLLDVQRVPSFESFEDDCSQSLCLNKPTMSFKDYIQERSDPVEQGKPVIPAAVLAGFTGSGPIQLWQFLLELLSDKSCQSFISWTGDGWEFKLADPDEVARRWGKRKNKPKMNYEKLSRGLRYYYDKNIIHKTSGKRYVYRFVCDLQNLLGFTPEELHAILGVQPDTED
The conditions noted are these: protein: recombinant; tags: N-terminal GST; dsDNA, one strand shown. The method in brief: as §1

Another test concerns the target T9, SPDEF (Homo sapiens, UniProt O95238 1-335).
T9 sequence: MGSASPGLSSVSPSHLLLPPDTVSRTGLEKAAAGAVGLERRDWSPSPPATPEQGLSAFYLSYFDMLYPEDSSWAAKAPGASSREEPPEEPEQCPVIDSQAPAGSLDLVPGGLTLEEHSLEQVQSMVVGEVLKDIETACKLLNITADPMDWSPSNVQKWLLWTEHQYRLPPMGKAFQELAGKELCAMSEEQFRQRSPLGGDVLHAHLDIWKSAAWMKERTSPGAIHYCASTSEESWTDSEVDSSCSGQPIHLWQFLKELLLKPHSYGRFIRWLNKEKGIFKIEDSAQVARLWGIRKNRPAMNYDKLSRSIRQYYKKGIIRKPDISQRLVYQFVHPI
The note with it: protein: recombinant; tags: N-terminal GST; dsDNA, one strand shown. The method in brief:
as §1

The next test has as its target T10, ETV7 (Homo sapiens, UniProt Q9Y603 1-341).
T10 sequence: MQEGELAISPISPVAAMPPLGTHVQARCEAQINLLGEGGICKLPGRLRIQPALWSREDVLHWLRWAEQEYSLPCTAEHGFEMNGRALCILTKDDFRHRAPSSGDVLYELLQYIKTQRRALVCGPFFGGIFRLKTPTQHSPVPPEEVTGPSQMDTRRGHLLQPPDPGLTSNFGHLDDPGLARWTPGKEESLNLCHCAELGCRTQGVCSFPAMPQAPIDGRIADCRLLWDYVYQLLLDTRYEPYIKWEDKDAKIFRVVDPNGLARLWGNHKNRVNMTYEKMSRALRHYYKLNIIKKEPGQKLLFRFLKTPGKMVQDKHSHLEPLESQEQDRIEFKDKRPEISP
The conditions noted are these: protein: recombinant; tags: N-terminal GST; dsDNA, one strand shown. The procedure, abridged:
as §1

For the next test, the target named is T11, ELF5 (Homo sapiens, UniProt Q9UKW6-2 1-255).
T11 sequence: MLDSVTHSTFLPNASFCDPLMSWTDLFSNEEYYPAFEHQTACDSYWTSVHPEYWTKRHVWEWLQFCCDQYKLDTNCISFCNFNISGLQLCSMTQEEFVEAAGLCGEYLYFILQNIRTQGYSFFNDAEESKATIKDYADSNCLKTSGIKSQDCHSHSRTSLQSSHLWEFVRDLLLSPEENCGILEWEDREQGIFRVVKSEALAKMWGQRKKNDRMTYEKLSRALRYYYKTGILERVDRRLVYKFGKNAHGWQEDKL
The note with it: protein: recombinant; tags: N-terminal GST; dsDNA, one strand shown. The method in brief: as §1

Another test has as its target T12, ETV3 (Homo sapiens, UniProt P41162-2 1-143).
T12 sequence: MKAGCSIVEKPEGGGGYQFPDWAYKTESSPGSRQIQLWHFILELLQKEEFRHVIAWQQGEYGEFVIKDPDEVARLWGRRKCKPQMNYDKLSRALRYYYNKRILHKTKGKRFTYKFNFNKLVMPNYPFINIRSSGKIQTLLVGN
The conditions noted are these: protein: recombinant; tags: N-terminal GST; dsDNA, one strand shown. The procedure, abridged: as §1

The target in the next test is ETV6 (Homo sapiens, UniProt P41212 1-452). The conditions noted are these: protein: recombinant; tags: N-terminal GST; dsDNA, one strand shown. The procedure, abridged:
as §1

Experimental findings from publication PMC7862700, “An all-to-all approach to the identification of sequence-specific readers for epigenetic DNA modifications on cytosine” are described below.

Sequence of ETV1 (P50549 whole entry): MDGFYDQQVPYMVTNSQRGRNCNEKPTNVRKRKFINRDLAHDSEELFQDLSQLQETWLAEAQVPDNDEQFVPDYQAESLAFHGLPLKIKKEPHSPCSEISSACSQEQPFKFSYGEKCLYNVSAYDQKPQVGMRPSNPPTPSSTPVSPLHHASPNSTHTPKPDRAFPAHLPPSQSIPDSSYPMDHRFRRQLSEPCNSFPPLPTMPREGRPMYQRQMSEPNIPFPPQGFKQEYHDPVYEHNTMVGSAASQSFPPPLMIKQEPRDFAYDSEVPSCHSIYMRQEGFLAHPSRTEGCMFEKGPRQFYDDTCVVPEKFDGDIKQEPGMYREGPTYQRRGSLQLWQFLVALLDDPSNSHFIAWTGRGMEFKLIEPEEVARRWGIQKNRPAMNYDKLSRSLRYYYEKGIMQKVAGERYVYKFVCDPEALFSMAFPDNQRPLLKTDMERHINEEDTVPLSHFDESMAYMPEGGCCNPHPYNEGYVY
Sequence of ELF4 (Q99607 whole entry): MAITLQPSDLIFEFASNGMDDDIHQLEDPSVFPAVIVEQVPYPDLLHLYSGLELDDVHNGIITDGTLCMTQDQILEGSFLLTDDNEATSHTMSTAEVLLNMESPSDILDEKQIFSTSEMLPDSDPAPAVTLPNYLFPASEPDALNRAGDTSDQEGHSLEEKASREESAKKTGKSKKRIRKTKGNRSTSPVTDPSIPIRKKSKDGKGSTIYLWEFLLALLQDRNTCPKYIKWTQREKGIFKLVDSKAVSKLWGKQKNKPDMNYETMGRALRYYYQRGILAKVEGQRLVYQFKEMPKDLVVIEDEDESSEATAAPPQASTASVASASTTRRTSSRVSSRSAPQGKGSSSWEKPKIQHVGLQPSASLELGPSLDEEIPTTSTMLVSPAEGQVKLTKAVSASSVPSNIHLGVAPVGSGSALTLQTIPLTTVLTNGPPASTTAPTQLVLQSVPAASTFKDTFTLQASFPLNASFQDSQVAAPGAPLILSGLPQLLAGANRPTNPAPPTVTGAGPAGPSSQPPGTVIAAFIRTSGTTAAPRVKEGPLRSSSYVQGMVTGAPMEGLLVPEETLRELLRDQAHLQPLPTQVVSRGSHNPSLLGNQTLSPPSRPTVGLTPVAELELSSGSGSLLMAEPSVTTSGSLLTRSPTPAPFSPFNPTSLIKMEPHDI
Sequence of HSF1 (Q00613 whole entry): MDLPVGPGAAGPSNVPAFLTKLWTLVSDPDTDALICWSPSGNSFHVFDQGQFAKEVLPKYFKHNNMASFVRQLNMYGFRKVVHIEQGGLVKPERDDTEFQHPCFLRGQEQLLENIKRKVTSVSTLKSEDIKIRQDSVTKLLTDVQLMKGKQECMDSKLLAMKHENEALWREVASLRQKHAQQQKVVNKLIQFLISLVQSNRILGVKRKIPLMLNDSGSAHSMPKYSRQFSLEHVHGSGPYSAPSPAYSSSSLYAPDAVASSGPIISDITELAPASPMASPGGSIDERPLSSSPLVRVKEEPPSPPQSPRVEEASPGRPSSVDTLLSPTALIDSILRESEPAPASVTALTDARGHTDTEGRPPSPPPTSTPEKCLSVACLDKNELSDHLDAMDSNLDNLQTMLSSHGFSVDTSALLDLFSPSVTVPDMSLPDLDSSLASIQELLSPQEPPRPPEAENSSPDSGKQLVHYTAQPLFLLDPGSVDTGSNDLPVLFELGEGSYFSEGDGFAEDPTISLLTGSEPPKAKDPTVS
Sequence of ETV6 (P41212 whole entry): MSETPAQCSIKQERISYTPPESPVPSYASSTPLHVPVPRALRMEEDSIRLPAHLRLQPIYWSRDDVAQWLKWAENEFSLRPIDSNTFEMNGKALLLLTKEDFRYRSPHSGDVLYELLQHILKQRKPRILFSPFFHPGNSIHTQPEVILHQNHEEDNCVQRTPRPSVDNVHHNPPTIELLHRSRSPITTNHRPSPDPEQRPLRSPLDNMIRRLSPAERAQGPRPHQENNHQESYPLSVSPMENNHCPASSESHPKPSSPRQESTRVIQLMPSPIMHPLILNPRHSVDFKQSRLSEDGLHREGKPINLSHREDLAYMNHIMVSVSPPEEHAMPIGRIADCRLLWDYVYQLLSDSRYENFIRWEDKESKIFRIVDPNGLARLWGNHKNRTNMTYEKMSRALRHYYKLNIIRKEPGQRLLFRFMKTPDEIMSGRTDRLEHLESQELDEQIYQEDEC
Sequence of ETV5 (P41161 whole entry): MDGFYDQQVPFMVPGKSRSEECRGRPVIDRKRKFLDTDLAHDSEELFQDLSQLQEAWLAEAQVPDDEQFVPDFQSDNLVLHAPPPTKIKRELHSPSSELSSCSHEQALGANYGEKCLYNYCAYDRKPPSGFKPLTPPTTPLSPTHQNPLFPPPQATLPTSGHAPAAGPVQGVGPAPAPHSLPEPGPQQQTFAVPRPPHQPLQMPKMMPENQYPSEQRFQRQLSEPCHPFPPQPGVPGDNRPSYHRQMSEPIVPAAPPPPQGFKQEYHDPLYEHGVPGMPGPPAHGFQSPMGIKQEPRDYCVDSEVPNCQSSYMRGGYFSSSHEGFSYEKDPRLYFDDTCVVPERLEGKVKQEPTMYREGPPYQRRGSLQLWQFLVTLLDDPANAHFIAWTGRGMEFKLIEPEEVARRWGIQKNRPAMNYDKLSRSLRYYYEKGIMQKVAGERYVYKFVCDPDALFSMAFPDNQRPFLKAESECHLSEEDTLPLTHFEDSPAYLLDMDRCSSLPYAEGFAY
Sequence of CRX (O43186 whole entry): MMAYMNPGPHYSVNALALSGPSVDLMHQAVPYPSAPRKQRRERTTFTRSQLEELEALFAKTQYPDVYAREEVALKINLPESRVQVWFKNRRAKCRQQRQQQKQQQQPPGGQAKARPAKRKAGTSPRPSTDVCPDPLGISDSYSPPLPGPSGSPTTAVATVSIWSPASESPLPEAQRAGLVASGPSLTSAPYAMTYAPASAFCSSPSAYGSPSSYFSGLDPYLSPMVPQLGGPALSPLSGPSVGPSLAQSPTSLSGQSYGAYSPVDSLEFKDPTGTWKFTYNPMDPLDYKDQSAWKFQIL

On to CTTTCC, for which the binding signal in the test with FEV is 2.15 fold enrichment (6-mer frequency, TF over GST control); with ETV5, 2.04 fold enrichment (6-mer frequency, TF over GST control); with HSF1, 2.13 fold enrichment (6-mer frequency, TF over GST control); with SPIC, 1.82 fold enrichment (6-mer frequency, TF over GST control); in the test with ELF4 it was 1.9 fold enrichment (6-mer frequency, TF over GST control); with ELK4, 1.94 fold enrichment (6-mer frequency, TF over GST control). Further, the binding signal was 2.11 fold enrichment (6-mer frequency, TF over GST control) with ETV2; 1.63 fold enrichment (6-mer frequency, TF over GST control) with ELF3; 1.54 fold enrichment (6-mer frequency, TF over GST control) in the test with CRX; 1.91 fold enrichment (6-mer frequency, TF over GST control) with ETV1; 1.82 fold enrichment (6-mer frequency, TF over GST control) with ERF; 1.76 fold enrichment (6-mer frequency, TF over GST control) with ETV3L. The binding signal in the test with ETS2 is 2.1 fold enrichment (6-mer frequency, TF over GST control); with SPDEF, 1.96 fold enrichment (6-mer frequency, TF over GST control); with ETV7, 1.64 fold enrichment (6-mer frequency, TF over GST control); with ELF5 it was 2.39 fold enrichment (6-mer frequency, TF over GST control); with ETV3 it was 2.12 fold enrichment (6-mer frequency, TF over GST control); with ETV6, 2.07 fold enrichment (6-mer frequency, TF over GST control).
